GLS inhibitor = blocks human kidney-isoform glutaminase activity. 410,000 tested, 0.21% active. AID 624170. Potency, µM (titrated, usually from 45.5 µM), inactives show at the top dose activity change, negative = inhibition, hits mostly inhibitors. GLS enzymatic activity, qHTS titration. O94925; note: potency is the fitted concentration of half-maximal effect; % is set by controls: 0 for no effect and ±100 for the full control effect
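Enzyme dispensed in phosphate buffer (45 mM, pH 8.2, 0.02% Tween-20), compounds pinned in, then 1 mM L-glutamine solution and the glutamate oxidase–HRP–Amplex Red mix added; fluorescence read immediately and again after 30 min at room temperature.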
Pin1 inhibitor = inhibitors of human Pin1; Pin1 FP peptide displacement, HiFluor488, 10 min; Potency, µM (doses to about 115 µM), for the others: top-dose activity, negative = inhibition, actives largely listed as inhibitors; 390,000 tested, 0.009% active; Q13526; active = well fitted inhibition curve with a large enough effect in the polarisation, with a control signal flat, not every such curve was filed as active; inconclusive = small, poorly fitted or top-dose-only effect, or effect the other way, or a change in a side signal; inactive = no such curve, though single readings can be large or run the other way; the % refers to the polarisation; note: potency is the fitted concentration of half-maximal effect; % is set by controls: 0 for no effect and ±100 for the full control effect
Target sequence (Q13526 whole entry, looked up): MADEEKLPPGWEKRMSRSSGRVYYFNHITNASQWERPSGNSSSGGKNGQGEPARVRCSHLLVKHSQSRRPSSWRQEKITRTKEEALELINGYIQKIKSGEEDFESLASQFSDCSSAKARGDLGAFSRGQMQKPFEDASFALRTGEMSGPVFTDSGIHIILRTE
VDR inh = inhibitors of human vitamin D receptor; Potency, µM, for the others: max response, negative = inhibition, usual class: inhibitors; 400,000 tested, 0.93% active; AID 504847; P11473; VDR-SRC2-3 peptide fluorescence polarization, 2 h; note: potency is the fitted concentration of half-maximal effect; % is set by controls: 0 for no effect and ±100 for the full control effect
Target sequence (P11473 whole entry, looked up): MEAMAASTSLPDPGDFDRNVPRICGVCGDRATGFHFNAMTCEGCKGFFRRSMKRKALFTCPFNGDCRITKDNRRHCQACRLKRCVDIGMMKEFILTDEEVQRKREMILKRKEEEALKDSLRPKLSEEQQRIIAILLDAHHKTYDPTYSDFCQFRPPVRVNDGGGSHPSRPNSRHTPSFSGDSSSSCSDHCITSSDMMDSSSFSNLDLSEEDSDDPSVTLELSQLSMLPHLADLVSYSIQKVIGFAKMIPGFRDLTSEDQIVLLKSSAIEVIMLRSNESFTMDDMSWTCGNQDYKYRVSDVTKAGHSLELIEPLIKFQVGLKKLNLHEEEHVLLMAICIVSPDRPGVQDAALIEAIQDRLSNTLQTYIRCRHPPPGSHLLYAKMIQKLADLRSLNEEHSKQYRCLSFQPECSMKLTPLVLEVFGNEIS
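Fluorescence polarization assay of small-molecule disruption of VDR binding to coregulator peptide SRC2-3. Compounds and controls pin-transferred, then read after 2 h incubation at ambient room temperature.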
Tb PFK block = T. brucei PFK enzyme inhibition | O15648 | T. brucei PFK, ADP-Glo luminescence | 330,000 tested, 0.17% active | Potency, µM (series often up to 57.5 µM), without a hit: at the top dose activity, negative = inhibition, usual class: inhibitors;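 note: potency is the fitted concentration of half-maximal effect; 0% = uninhibited 1x PFK enzyme wells and -100% = no-enzyme wells; nearly all actives have a fitted effect of over 60% in size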
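ADP-Glo luminescence quantified ADP after 45 min at room temperature, with 1.25 nM T. brucei PFK, 0.1 mM ATP and 0.5 mM fructose-6-phosphate in pH 8.0 TEA buffer. qHTS titrations up to 57 µM; curves classified by quality.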
PGK inhibitor = blocks T. brucei phosphoglycerate kinase. P07378. PGK/GAPDH coupled, Kinase-Glo luminescence, 60 min. Potency, µM (highest dose often 57.5 µM), without a hit: at the top dose activity change, negative = inhibition, most hits filed as inhibitors. 380,000 tested, 0.043% active; note: potency is the fitted concentration of half-maximal effect; % is set by controls: 0 for no effect and ±100 for the full control effect; nearly all actives have a fitted effect of over 60% in size
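Luminescent ATP detection (Kinase-Glo Plus) follows a 60-minute room-temperature incubation, with wells lacking PGK as controls. Buffer: 100 mM TEA (pH 7.6), 5 mM MgCl2, 0.01% Tween-20. Coupling enzyme GAPDH (100 nM final) supplies unstable 1,3-BPG in-well.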
USP1 UbRho = validation of human USP1/UAF1 inhibitors. shares compounds with VDR inh. Ub-Rhodamine cleavage, fluorescence kinetic read. Potency, µM (doses to about 114 µM), inactives show at the highest dose activity change, negative = inhibition, usual class: inhibitors. 50 tested, 50% active. AID 540327
VDR confirm = inhibits human vitamin D receptor, primary hit validation; shares compounds with VDR inh; VDR-coactivator inhibition assay, qHTS confirmation; Potency, µM, usual class: inhibitors; 840 tested, 89% active; note: potency is the fitted concentration of half-maximal effect
VDR FP = blocks human VDR-coactivator binding in fluorescein assay; Potency, µM (series often up to 57.1 µM), inactives show at the top dose activity change, negative = inhibition, hits mostly inhibitors; VDR-coactivator binding, fluorescein fluorescence polarization; shares compounds with VDR inh; 840 tested, 48% active; AID 602200; note: potency is the fitted concentration of half-maximal effect
VDR bla = confirmation of human vitamin D receptor inhibitors in reporter cells. shares compounds with VDR inh. VDR beta-lactamase reporter cells, FRET ratio; cells co-treated with VDR agonist LG190178. Potency, µM (doses to about 46.1 µM), for inactives: top-dose activity change, negative = inhibition, hits mostly inhibitors. 840 tested, 23% active; note: potency is the fitted concentration of half-maximal effect; % is set by controls: 0 for no effect and ±100 for the full control effect
VDR viability = cytotoxic in counter-screen for VDR inhibitors. shares compounds with VDR inh. Potency, µM (highest dose often 48.3 µM), inactives show at the highest dose activity change, negative = cytotoxicity, most hits filed as cytotoxic. 840 tested, 18% active. cytotoxicity counter-screen, cell viability, qHTS;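 note: potency is the fitted concentration of half-maximal effect; plate controls were DMSO for no effect and high-concentration cycloheximide for full effect; nearly all actives have a fitted effect of over 75% in size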
The depositor's hits bear a star; i = inactive; ? = inconclusive; nt = no result given. In the library only some 1.1% were active in any assay of this set; here they are far more common. Unless noted, calls come from the whole dose curve; as a rule, active = well fitted curve in the direction sought with a large enough effect; inconclusive = small, poorly fitted or top-dose-only effect, or another doubt; inactive = no such curve, though single readings can be large; an effect the other way counts as inactive or inconclusive.

SMILES	GLS inhibitor	Pin1 inhibitor	VDR inh	Tb PFK block	PGK inhibitor	VDR confirm	VDR FP	VDR bla	VDR viability	others
N#Cc1c(NC(=O)Cn2nc(C(F)(F)F)c3c2CCCC3)sc2c1CCC2	-9%	3%	79µM*	?	-1%	6.7*	?	4%	0%
CC1=CC(=O)C(C(C)C)=CC1=NC(=O)c1ccc(C)cc1	-4%	8%	25µM*	-2%	-8%	3.8*	?	?	?
Cc1cc(C)c(S(=O)(=O)N2CCC(N3CCN(Cc4ccc(F)cc4)C(=O)C3=O)CC2)c(C)c1	-1%	9%	16%	nt	0%	nt	nt	nt	nt
COc1ccc(Cl)cc1NC(=O)Cc1coc2c(C)c(C)ccc12	1%	16%	9%	nt	i	nt	nt	nt	nt
Oc1ccc(Cl)cc1C1=NNC(c2cccs2)C1 (stereo unspecified)	?	18%	?	0%	-4%	nt	nt	nt	nt
Cc1ccccc1CS(=O)(=O)c1nnc([C@H](CC(C)C)NC(=O)OC(C)(C)C)o1	-1%	2%	20µM*	0%	-2%	11*	7.1µM*	?	?
COc1cc(/C=C2/N=C(C3CCCCC3)OC2=O)cc(OC)c1OC	-6%	0%	40µM*	3%	-8%	17*	14µM*	24%	15%
CC(=O)Nc1ccc(S(=O)(=O)NCc2cccn2Cc2cccc(C)c2)cc1	5%	-3%	4%	nt	1%	nt	nt	nt	nt
COc1ccc(CCNC(=O)COc2ccc(-c3ccc(C#N)cc3)cc2)cc1	-8%	-1%	-14%	-6%	-6%	nt	nt	nt	nt
Cc1cc2nc3ccc(N(C)C)cc3nc2cc1N	8%	?	79µM*	nt	1%	19*	92%	18%	?
COc1cc(C2Oc3ccccc3C=C2[N+](=O)[O-])cc(OC)c1OC (stereo unspecified)	22%	-13%	22µM*	14%	-5%	17*	?	?	?
N#CC1=C2SCN(Cc3ccco3)CN2C(=O)CC1c1c(F)cccc1Cl (stereo unspecified)	-4%	-2%	?	4%	-13%	nt	nt	nt	nt
COc1ccc(/C=C2/C(=O)ON=C2c2ccccc2)cc1OC	32%	-3%	40µM*	0%	-3%	21*	?	-3%	-7%
COc1ccc(NC(=O)Cc2ccccc2)cn1	0%	?	-2%	2%	16%	nt	nt	nt	nt
COc1nnc(-c2ccc(N3CCCCC3)c(NC(=O)c3ccccc3Cl)c2)c2ccccc12	6%	4%	-14%	nt	1%	nt	nt	nt	nt
O=C(Nc1nc(-c2ccccn2)cs1)c1cc(Cl)ccc1[N+](=O)[O-]	-12%	-1%	79µM*	-6%	i	24*	-20%	2%	-2%
CC1(C)CC(=O)C(C(c2ccc(Br)cc2)C2C(=O)CC(C)(C)CC2=O)C(=O)C1	15%	-13%	25µM*	2%	i	30*	18µM*	24%	9%
CCCc1nnc(NC(=O)c2nc(S(=O)(=O)Cc3ccc(C)cc3)ncc2Cl)s1	4%	-15%	28µM*	3%	-7%	?	7.9µM*	18µM*	21µM*
COc1cc(/C=C2\C(=O)N(CCC#N)N=C2C)c(Br)cc1OC(C)C	-17%	-4%	?	11%	-6%	8.4*	?	19%	18%
Cc1nc(NC(=O)c2ccc(Cl)cc2)sc1Cc1ccc2c(c1)OCO2	-16%	6%	79µM*	-8%	1%	?	?	-23%	?
CCN(CC)c1ccc2nc3c4ccccc4c(=O)cc-3oc2c1	-1%	?	?	-1%	i	nt	nt	nt	nt
CCc1ccc(/C=C/C(=O)c2ccc(S(=O)(=O)N(C)C)cc2)cc1	3%	2%	?	-1%	-10%	?	6.3µM*	33%	?
O=C(NC1CCCCCC1)C(=S)N1CCOCC1	8%	-13%	18µM*	-16%	3%	21*	?	-4%	22%
CN1C(=O)/C(=N\OC(=O)c2ccccc2Cl)c2ccccc21	24%	4%	?	4%	9%	14*	16µM*	?	2%
OCC1(O)OC[C@@H](O)[C@H](O)[C@@H]1O (stereo partly specified)	-6%	nt	nt	nt	nt	nt	nt	nt	nt
SMILES	GLS inhibitor	Pin1 inhibitor	VDR inh	Tb PFK block	PGK inhibitor	VDR confirm	VDR FP	VDR bla	VDR viability	others
NC1=C(Br)C(=O)c2ncccc2C1=O	0%	-2%	?	nt	-3%	nt	nt	nt	nt
CCOC(=O)N1CCN(c2cc3[nH]c(=S)[nH]c3cc2F)CC1	16%	-1%	-14%	7%	-8%	nt	nt	nt	nt
Cc1ccc(NC(=O)c2cc(-c3ccco3)nc3ccccc23)cc1S(=O)(=O)N1CCOCC1	36%	?	7%	13%	-5%	nt	nt	nt	nt
O=C(CSc1nc2c([nH]c3ccccc32)c(=O)n1-c1cccc(Cl)c1)c1ccccc1	0%	-2%	3%	nt	8%	nt	nt	nt	nt
O=C1C(=O)c2ccc(-c3ccccc3)cc2-c2ccccc21	-7%	-12%	3.5µM*	-6%	-8%	0.67*	?	3.3µM*	2.5µM*
COc1cc(OC)c(N2CC(C(=O)NCCC3=CCCCC3)CC2=O)cc1Cl (stereo unspecified)	2%	1%	10%	-2%	-4%	nt	nt	nt	nt
COc1ccccc1Nc1sc(C(=O)c2ccc3c(c2)OCO3)c(N)c1S(=O)(=O)c1ccccc1	-7%	14%	6%	nt	i	nt	nt	nt	nt
CCN1CCN(C(c2ccc(C(F)(F)F)cc2)c2ccc3cccnc3c2O)CC1 (stereo unspecified)	-13%	-1%	25µM*	?	5%	?	10µM*	8%	-5%
O=C1ON=C(c2ccccc2)/C1=C/c1ccco1	?	?	?	2%	-7%	8.4*	?	-30%	?
